Assay results from PubChem BioAssay.
The source made the active and inactive calls.

Legend:
[1] = tested on: Plasmodium falciparum Sir2 (PF13_0152, Sir2A); assay: Plasmodium falciparum Sir2A binding compounds – biochemical, small-molecule microarray, 635 nm fluorescence, primary screen (AID 1098); settings: fluorescence 635 nm, higher = more signal;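 further: score merges spot fluorescence intensity with its signal-to-noise ratio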
[2] = probe aDKK1 binding to arrayed compounds – biochemical, biotinylated probe, 635/667 nm fluorescence, primary screen (AID 1099); settings: small-molecule microarray, higher = more signal;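 further: score merges 667nm spot fluorescence with signal to noise across triplicate slides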
[3] = probe aCHRDL2 binding to arrayed compounds – biochemical, biotinylated probe, 635/667 nm fluorescence, primary screen (AID 1100); settings: small-molecule microarray, higher = more signal
[4] = change in splice reporter luminescence, either direction, cell-based, HEK293, spliceosome inhibition project, primary screen (AID 1101); settings: HEK293 splicing luciferase reporter, 24 h, higher = more signal, called active from +8 up or from −8 down;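 further: HEK293 cells carrying a splicing-competent luciferase reporter gene; test concentration not given here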
[5] = molecular target: Fibroblast growth factor 10 (Homo sapiens) (UniProt O15520); assay: compounds binding fibroblast growth factor 10 – biochemical, small-molecule microarray, 635 nm fluorescence, primary screen (AID 1102); settings: FGF10 binding, fluorescence 635 nm, higher = more signal
[6] = tested on: glycogen synthase kinase-3 (GSK3A per assay name; protocol says GSK3B); assay: compounds binding glycogen synthase kinase-3 – biochemical, small-molecule microarray, 635 nm fluorescence, GSK3A, primary screen (AID 1103); settings: fluorescence 635 nm, higher = more signal; further: the record names both GSK3A and GSK3B
[7] = molecular target: Epidermal growth factor receptor (Homo sapiens) (UniProt P00533); assay: compounds binding epidermal growth factor receptor – biochemical, small-molecule microarray, 635 nm fluorescence, primary screen (AID 1104); settings: EGFR binding, higher = more signal;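 further: score merges 667 nm emission intensity with spot signal to noise over triplicate slides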
[8] = molecular target: Follistatin-related protein 3 (Homo sapiens) (UniProt O95633); assay: compounds binding follistatin-related protein 3 – biochemical, small-molecule microarray, 635 nm fluorescence, primary screen (AID 1105); settings: FSTL3 binding, higher = more signal;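 further: score merges emission near 667 nm and signal to noise per printed spot across three slides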
[9] = molecular target: Dickkopf-related protein 1 (Homo sapiens) (UniProt O94907); assay: small molecules binding DKK1 protein – biochemical, small-molecule microarray, 635 nm fluorescence scan, primary screen (AID 1106); settings: higher = more signal;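 further: score merges emission near 667 nm with signal to noise over three replicate slides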
[10] = tested on: Inhibin beta A chain (activin A); assay: small molecules binding activin A – biochemical, small-molecule microarray, 635 nm fluorescence scan, primary screen (AID 1107); settings: INHBA, higher = more signal;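 further: mouse activin A protein probed at 4.33 µg/mL on printed slides; score merges bound-protein fluorescence near 667 nm with spot signal-to-noise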
[11] = tested on: Human papillomavirus type 1a protein E7 (residues 44-93); assay: small molecules binding HPV E7 44-93 – biochemical, small-molecule microarray, residues 44-93, 635 nm fluorescence, primary screen (AID 1108); settings: fluorescence 635 nm, higher = more signal;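 further: E7 fragment applied at 1 µg/mL in TBST for 1 h at 4 C; score combines spot fluorescence with its signal to noise ratio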
[12] = hepatitis C replication reporter changes, two-sided – Huh7 cells, luciferase reporter, HCV replication inhibitor project, primary screen (AID 1109); settings: Huh7 HCV replicon luciferase reporter, 48 h; higher = more signal;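 further: huh7 hepatoma cells harbouring a luciferase neomycin HCV replicon reporter; luciferase luminescence as measure of HCV replicon replication; test concentration not given here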
[13] = molecular target: Left-right determination factor 2 (Homo sapiens) (UniProt O00292); assay: small molecules binding LEFTY2 protein – biochemical, small-molecule microarray, 635 nm fluorescence scan, primary screen (AID 1110); settings: higher = more signal
[14] = molecular target: Calmodulin-1 (Homo sapiens) (UniProt P0DP23); assay: small molecules binding calmodulin-1 with EGTA – biochemical, small-molecule microarray, Cy5-labelled CALM1, profiling panel (AID 1111); settings: Cy5-CALM1 binding fluorescence, higher = more signal;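 further: labelled calmodulin applied in Tris saline Tween buffer holding calcium plus EGTA and DTT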
[15] = molecular target: Calmodulin-1 (Homo sapiens) (UniProt P0DP23); assay: small molecules binding Ca-loaded calmodulin-1 – biochemical, small-molecule microarray, Cy5-labelled CALM1, plus calcium, artefact control for SMM control-protein annotation, profiling panel (AID 1112); settings: Cy5-CALM1 binding fluorescence, higher = more signal;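 further: score merges spot fluorescence with signal to noise from triplicate slides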
[16] = probe aWnt5a binding to arrayed compounds – biochemical, biotinylated probe, 635/667 nm fluorescence, primary screen (AID 1113); settings: small-molecule microarray, higher = more signal;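 further: score merges 667 nm fluorescence intensity with signal-to-noise per printed feature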
[17] = probe aShh binding to arrayed compounds – biochemical, biotinylated probe, 635/667 nm fluorescence, primary screen (AID 1114); settings: small-molecule microarray, higher = more signal;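 further: probe is biotin-labelled aShh protein from a stem cell growth factor screen; measures binding of labelled protein to compounds printed on the slide; score merges feature fluorescence at 667 nm with signal-to-noise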
[18] = probe aNog binding to arrayed compounds – biochemical, biotinylated probe, 635/667 nm fluorescence, primary screen (AID 1115); settings: small-molecule microarray, higher = more signal;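 further: probe is biotinylated aNog protein used at 0.15 µg/mL for 1 h at 4 C; z-score combines 667 nm fluorescence of each spot with its signal to noise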
[19] = molecular target: Torsin-1A-interacting protein 1 (Homo sapiens) (UniProt Q5JTV8); assay: compound microarray binding of lysate hLAP1 – cell lysate, small-molecule microarray, COS7 lysate, 635/667 nm fluorescence, primary screen (AID 1116); settings: 635 nm fluorescence, higher = more signal
[20] = molecular target: Alpha-bungarotoxin (Bungarus multicinctus) (UniProt P60615); assay: compounds binding labelled alpha-BTX control protein – biochemical, small-molecule microarray, Alexa647 label, 635/667 nm fluorescence, artefact control for SMM control protein annotation, profiling panel (AID 1117); settings: alpha-BTX-A647 binding fluorescence, higher = more signal
Chain of Alpha-bungarotoxin (Bungarus multicinctus) (P60615 whole entry, looked up): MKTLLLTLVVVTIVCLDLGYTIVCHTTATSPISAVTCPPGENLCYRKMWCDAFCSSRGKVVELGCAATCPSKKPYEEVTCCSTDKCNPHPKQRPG

Chain of Follistatin-related protein 3 (Homo sapiens) (O95633 whole entry, looked up): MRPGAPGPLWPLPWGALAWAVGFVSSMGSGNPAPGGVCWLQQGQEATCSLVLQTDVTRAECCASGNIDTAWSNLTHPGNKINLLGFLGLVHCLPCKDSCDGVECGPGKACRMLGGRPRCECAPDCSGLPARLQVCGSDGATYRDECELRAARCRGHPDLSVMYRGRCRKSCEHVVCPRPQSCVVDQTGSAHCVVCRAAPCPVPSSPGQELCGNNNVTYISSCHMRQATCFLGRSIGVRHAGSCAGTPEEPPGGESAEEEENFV
Chain of Torsin-1A-interacting protein 1 (Homo sapiens) (Q5JTV8 whole entry, looked up): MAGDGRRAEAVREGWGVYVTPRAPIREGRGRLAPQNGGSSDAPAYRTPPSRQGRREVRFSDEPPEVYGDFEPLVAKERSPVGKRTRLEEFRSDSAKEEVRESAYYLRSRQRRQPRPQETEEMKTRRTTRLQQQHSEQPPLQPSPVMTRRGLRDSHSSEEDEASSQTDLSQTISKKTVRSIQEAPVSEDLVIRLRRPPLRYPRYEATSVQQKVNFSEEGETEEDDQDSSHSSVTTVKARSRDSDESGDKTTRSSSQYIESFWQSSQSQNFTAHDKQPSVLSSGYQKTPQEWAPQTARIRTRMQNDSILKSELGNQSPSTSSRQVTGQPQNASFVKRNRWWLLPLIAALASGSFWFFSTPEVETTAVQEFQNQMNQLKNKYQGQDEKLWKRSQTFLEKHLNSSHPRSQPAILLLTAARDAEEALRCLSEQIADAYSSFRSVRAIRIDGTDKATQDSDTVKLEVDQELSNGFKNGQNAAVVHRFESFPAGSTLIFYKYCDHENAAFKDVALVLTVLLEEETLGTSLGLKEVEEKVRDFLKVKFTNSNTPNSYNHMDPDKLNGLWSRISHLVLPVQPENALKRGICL
Chain of Dickkopf-related protein 1 (Homo sapiens) (O94907 whole entry, looked up): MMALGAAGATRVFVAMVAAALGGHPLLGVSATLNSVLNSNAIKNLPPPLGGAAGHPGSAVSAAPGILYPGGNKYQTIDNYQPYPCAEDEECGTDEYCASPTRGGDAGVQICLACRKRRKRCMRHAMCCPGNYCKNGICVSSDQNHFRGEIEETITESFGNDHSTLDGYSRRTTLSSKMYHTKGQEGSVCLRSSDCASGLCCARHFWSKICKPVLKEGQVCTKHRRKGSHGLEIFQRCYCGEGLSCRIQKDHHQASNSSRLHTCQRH
Chain of Epidermal growth factor receptor (Homo sapiens) (P00533 whole entry, looked up): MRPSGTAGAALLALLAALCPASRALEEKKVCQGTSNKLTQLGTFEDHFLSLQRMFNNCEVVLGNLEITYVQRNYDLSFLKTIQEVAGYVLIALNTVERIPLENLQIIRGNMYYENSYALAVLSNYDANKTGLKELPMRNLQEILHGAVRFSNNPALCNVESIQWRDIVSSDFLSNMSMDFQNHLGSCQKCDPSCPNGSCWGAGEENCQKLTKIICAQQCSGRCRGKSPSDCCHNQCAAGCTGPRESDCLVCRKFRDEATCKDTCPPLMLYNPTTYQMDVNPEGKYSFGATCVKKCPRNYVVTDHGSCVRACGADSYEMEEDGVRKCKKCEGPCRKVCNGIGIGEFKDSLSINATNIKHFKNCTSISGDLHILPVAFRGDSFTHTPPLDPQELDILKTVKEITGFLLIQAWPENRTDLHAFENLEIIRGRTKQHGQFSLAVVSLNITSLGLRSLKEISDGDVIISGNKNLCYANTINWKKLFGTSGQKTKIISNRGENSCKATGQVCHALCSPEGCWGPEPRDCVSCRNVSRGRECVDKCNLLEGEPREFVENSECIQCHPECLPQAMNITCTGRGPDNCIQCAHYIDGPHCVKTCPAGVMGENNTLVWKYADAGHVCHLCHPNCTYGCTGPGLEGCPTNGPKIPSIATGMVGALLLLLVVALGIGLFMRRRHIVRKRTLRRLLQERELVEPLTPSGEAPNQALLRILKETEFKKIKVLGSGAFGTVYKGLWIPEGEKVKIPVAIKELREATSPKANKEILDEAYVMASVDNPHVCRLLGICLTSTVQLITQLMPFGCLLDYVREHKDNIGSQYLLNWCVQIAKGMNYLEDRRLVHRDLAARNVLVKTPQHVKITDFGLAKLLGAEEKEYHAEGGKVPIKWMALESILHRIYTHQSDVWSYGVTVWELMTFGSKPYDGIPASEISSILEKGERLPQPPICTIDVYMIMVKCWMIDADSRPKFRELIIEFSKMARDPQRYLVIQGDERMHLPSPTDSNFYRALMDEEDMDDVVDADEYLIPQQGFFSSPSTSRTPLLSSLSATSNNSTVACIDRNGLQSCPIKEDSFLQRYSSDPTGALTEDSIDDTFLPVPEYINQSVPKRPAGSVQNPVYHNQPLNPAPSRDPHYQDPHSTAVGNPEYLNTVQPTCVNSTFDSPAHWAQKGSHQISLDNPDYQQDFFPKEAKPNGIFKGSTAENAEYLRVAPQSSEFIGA
Chain of Fibroblast growth factor 10 (Homo sapiens) (O15520 whole entry, looked up): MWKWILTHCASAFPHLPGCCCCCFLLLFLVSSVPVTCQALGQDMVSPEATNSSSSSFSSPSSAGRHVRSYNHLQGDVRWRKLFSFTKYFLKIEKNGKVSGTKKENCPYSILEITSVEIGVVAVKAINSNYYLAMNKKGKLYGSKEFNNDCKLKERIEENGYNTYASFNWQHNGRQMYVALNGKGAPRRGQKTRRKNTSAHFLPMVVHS
Chain of Left-right determination factor 2 (Homo sapiens) (O00292 whole entry, looked up): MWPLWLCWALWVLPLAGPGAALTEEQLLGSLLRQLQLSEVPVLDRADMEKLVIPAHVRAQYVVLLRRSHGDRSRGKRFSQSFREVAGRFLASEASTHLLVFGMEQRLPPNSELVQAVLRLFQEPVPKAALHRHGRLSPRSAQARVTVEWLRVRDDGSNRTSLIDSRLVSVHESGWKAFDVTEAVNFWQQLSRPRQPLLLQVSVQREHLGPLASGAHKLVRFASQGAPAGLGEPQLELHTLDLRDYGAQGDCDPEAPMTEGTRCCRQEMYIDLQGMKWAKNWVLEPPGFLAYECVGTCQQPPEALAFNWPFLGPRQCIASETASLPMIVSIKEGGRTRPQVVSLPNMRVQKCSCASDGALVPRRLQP

COC(=O)[C@@]1(Cc2ccc(OC)cc2)[C@H]2c3cc(C(=O)N4CCCC4)n(C[C@H](O)CO)c3C[C@H]2CN1C(=O)c1ccccc1 gave a composite z-score [1] of 1.06, a composite z-score [2] of 0.642 and a composite z-score [3] of 0.913. For the same molecule, the z-score [4] was 1.19 (inactive), the composite z-score [5] was 0.974 and the composite z-score [6] was -0.681. The composite z-score [7] was -0.352, the composite z-score [8] was -0.519 and the composite z-score [9] was -0.385. For the same molecule, the composite z-score [10] was 0.903, the composite z-score [11] was 0.464 and the z-score [12] was -0.439. It also gave a composite z-score [13] of -0.416, a composite z-score [14] of 1.14 and a composite z-score [15] of 0.91. For the same molecule, the composite z-score [16] was -0.252, the composite z-score [17] was 1.17 and the composite z-score [18] was 1.59. It also gave a composite z-score [19] of 0.707 and a composite z-score [20] of 0.113.
For Cc1ccc(F)cc1S(=O)(=O)N[C@@H]1CCN(Cc2ccc(C(F)(F)F)cc2)C1, the composite z-score [1] was -0.245, the composite z-score [2] was 0.735 and the composite z-score [3] was -0.565. The z-score [4] was 0.169 (inactive), the composite z-score [5] was -0.425 and the composite z-score [6] was -1.41. It also gave a composite z-score [7] of -0.444, a composite z-score [8] of -0.769 and a composite z-score [9] of 0.0494. It also gave a composite z-score [10] of -0.127, a composite z-score [11] of -0.237 and a z-score [12] of -2.01. For the same molecule, the composite z-score [13] was -0.0209, the composite z-score [14] was -1.3 and the composite z-score [15] was -0.904. It also gave a composite z-score [16] of -0.152, a composite z-score [17] of 0.0723 and a composite z-score [18] of -0.311. The composite z-score [19] was -0.0249 and the composite z-score [20] was -0.536.
CC(C)C(O)C1C=CC2C(=O)N(C)C(=O)C2N1N1CCCCC1 (stereo not given) gave a composite z-score [1] of 1.61, a composite z-score [2] of 0.184 and a composite z-score [3] of 0.674. For the same molecule, the z-score [4] was 1.15 (inactive), the composite z-score [5] was 0.709 and the composite z-score [6] was 0.752. The composite z-score [7] was 0.403, the composite z-score [8] was 0.159 and the composite z-score [9] was 0.13. For the same molecule, the composite z-score [10] was 0.976, the composite z-score [11] was 0.471 and the z-score [12] was 0.279. For the same molecule, the composite z-score [13] was 0.223, the composite z-score [14] was 0.372 and the composite z-score [15] was -0.387. The composite z-score [16] was -0.0462, the composite z-score [17] was 0.0723 and the composite z-score [18] was 0.693. For the same molecule, the composite z-score [19] was 0.815 and the composite z-score [20] was 0.502.
In the case of CCCNC(=O)[C@@]1(C)c2ccccc2C(=O)N(Cc2cc(F)cc(C(F)(F)F)c2)[C@H]1c1ccc(CO)cc1, the composite z-score [1] is reported as 1.25, the composite z-score [2] is reported as 0.0202 and the composite z-score [3] is reported as 0.995. For the same molecule, the z-score [4] was -0.377 (inactive), the composite z-score [5] was -1.02 and the composite z-score [6] was -0.552. The composite z-score [7] was -0.668, the composite z-score [8] was -0.286 and the composite z-score [9] was -1.44. The composite z-score [10] was -0.496, the composite z-score [11] was 0.843 and the z-score [12] was -0.372. The composite z-score [13] was -0.742, the composite z-score [14] was 0.685 and the composite z-score [15] was 0.499. For the same molecule, the composite z-score [16] was -0.0405, the composite z-score [17] was 0.0469 and the composite z-score [18] was 1.03. The composite z-score [19] was 0.296 and the composite z-score [20] was -0.0457.
C/C=C/[C@H](CCn1cc([C@H](O)c2ccccc2)nn1)[Si](C)(C)c1ccc(OC)cc1 gave a composite z-score [1] of 0.0765, a composite z-score [2] of -0.49 and a composite z-score [3] of 0.503. The z-score [4] was 0.264 (inactive), the composite z-score [5] was -0.607 and the composite z-score [6] was -0.855. The composite z-score [7] was -1.52, the composite z-score [8] was -1.72 and the composite z-score [9] was -0.338. The composite z-score [10] was -0.343, the composite z-score [11] was -0.0636 and the z-score [12] was -1.78. It also gave a composite z-score [13] of -0.915, a composite z-score [14] of -1.41 and a composite z-score [15] of -1.41. It also gave a composite z-score [16] of -0.233, a composite z-score [17] of -0.0769 and a composite z-score [18] of -0.272. For the same molecule, the composite z-score [19] was -0.66 and the composite z-score [20] was -0.977.
Molecule COc1ccc([Si](C)(C)[C@H]2[C@H](CCO)O[C@@]3(C(=O)N(Cc4ccccc4)c4ccc(N5C(=O)COc6ccccc65)cc43)[C@@H]2C)cc1 has a composite z-score [1] of 1.12, a composite z-score [2] of 0.0649 and a composite z-score [3] of 0.521. For the same molecule, the z-score [4] was -1.56 (inactive), the composite z-score [5] was 0.305 and the composite z-score [6] was -0.965. The composite z-score [7] was -0.5, the composite z-score [8] was -0.207 and the composite z-score [9] was -0.214. For the same molecule, the composite z-score [10] was 0.241, the composite z-score [11] was -1.13 and the z-score [12] was -4.64. For the same molecule, the composite z-score [13] was 0.206, the composite z-score [14] was 1.44 and the composite z-score [15] was 1.12. For the same molecule, the composite z-score [16] was -0.136, the composite z-score [17] was 0.108 and the composite z-score [18] was -0.487. The composite z-score [19] was 0.216 and the composite z-score [20] was 0.662.
